# The list is not random: actives were taken first. Their share in the collection is about 21%.
# HCMV inh = human cytomegalovirus inhibition; HFF cells, HCMV-luciferase reporter, 72 h; stronger effect = lower value; activity change, negative = inhibition, % at 57.5 µM; 410,000 compounds, 4.5% hits; AID 1259415; in the data active means activity change below about -60%; inconclusive means no clear call, values can overlap the other calls; inactive means above about -39%; further: on the % scale 0 is the no-effect control and ±100 the full control effect
#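 After 16 h attachment at 37C, HFF cells received test compound and HCMV-luciferase (1 PFU/cell); reporter luminescence read 72 h later, data normalized against buffer-only and known inhibitor Salinomycin.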
# Pf growth 48h = P. falciparum growth inhibition at 48 hours (one generation) | P. falciparum luciferase growth in erythrocytes, 48 h | Potency, µM (titrated, usually from 28.7 µM), without a hit: at the highest dose activity change, negative = inhibition, hits mostly inhibitors | 310,000 compounds, 5.9% hits | AID 504832; further: potency means the concentration at half of the fitted maximal effect; on the % scale 0 is the no-effect control and ±100 the full control effect
#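 Growth was read as firefly luciferase luminescence after a 48 h, 37 C, 5% CO2 exposure of compounds to reporter-bearing P. falciparum cultures (0.1% parasitemia, 2% hematocrit final) in Albumax-supplemented RPMI 1640.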
# Pf growth 96h = P. falciparum growth inhibition at 96 hours; P. falciparum luciferase reporter growth, 96 h; Potency, µM (doses to about 28.7 µM), for inactives: top-dose activity change, negative = inhibition, usual class: inhibitors; 320,000 compounds, 6.9% hits; further: potency means the concentration at half of the fitted maximal effect; on the % scale 0 is the no-effect control and ±100 the full control effect
#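 Two-generation exposure (96 h) targets delayed-death phenotype. Reporter parasites carrying integrated firefly luciferase, in red cells at 2% hematocrit and 0.05% parasitemia final, kept at 37 C, 5% CO2; luminescence loss indicates inhibition.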
# Shiga inhibitor = blocks Shiga toxin action in Vero cells; Vero cells, Shiga toxin protein synthesis inhibition reporter; inhibition, % at 38.7 µM; 290,000 compounds, 9.2% hits; in the data active means inhibition mostly above about 28%, no sharp cut-off; inactive means mostly below about 43%; further: 0% is about no effect
# CHX counter = counter-screen for Shiga toxin inhibitors: cycloheximide protein synthesis inhibition. cell reporter, cycloheximide protein synthesis inhibition counterscreen. max response, %. 300,000 compounds, 12% hits; in the data active means max response mostly above about 13%, no sharp cut-off; inactive means mostly below about 14%; further: read at 38.3 µM for the half of the compounds with a filed dose; 0% is about no effect
# HCV inhibitor = HCV inhibition; Potency, µM (doses to about 41.8 µM), for inactives: at the top dose activity change, negative = inhibition, hits mostly inhibitors; 340,000 compounds, 3.4% hits; AID 651820; Huh7.5.1 HCVcc-Cre infection, luciferase reporter, 44 h; further: potency means the concentration at half of the fitted maximal effect; on the % scale 0 is the no-effect control and ±100 the full control effect
#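 Cells (1,000/well) were plated 4 h before compound, then infected with HCVcc-Cre virus (~0.5 moi). After 44 h further culture, infection was read as luciferase luminescence following a 15 min substrate incubation at room temperature.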
# Numbers without * were called inactive; i = inactive; ? = inconclusive; . = no result given; [ ] = dose if it differs, or a comment. Unless noted, the call rests on the fitted dose curve; in most records, active means well fitted inhibition curve with a large enough effect; inconclusive means small, poorly fitted or top-dose-only effect, or another doubt; inactive means no such curve, though single readings can be large or run the other way.
SMILES,HCMV inh,Pf growth 48h,Pf growth 96h,Shiga inhibitor,CHX counter,HCV inhibitor
CSCC[C@H](NS(=O)(=O)c1ccc(C)cc1)C(=O)N1CCC(C(=O)N[C@H](C(=O)O)c2ccccc2)CC1,-9,19%,-5%,-8,-1,18%
O=C(O)/C=C/c1coc2ccccc2c1=O,13,30%,29%,12,33*,3%
N#Cc1ccc(S(=O)(=O)N2CCC(Oc3cccc(C(F)(F)F)c3)CC2)cc1,-19,.,.,.,.,.
O=C(O)c1nn(-c2cccc(C(F)(F)F)c2)ccc1=O,-1,.,19%,-8,-8,8%
O=[N+]([O-])c1ccc(CN2CCN(c3ccc4ccccc4n3)CC2)cc1,21,-13%,?,18,14,?
N/C(=N/OCc1cccc([N+](=O)[O-])c1)c1nonc1N,-60*,21%,18%,17,7,-17%
CCN(CC(=O)O)S(=O)(=O)c1cc(Cl)ccc1Cl,5,7%,13µM*,-2,-2,-6%
COc1cccc(CC(NC(C)=O)C(=O)NC2CCN(S(=O)(=O)c3cccc4ccccc34)CC2)c1 (stereo unspecified),8,.,12µM*,-14,-2,?
COc1ccc(-n2c(SCC(=O)N3CCc4ccccc43)nnc2-c2c[nH]c3ccccc23)cc1,-4,-25%,-16%,-11,-2,-15%[8.37 µM]
O=C(COc1ccc(Cl)cc1)Nc1nc(-c2ccc(S(=O)(=O)N3CCOCC3)cc2)cs1,-10,?,5%,-12,-4,11µM*
CC[C@]12c3[nH]c4ccccc4c3CCN1C(=O)C(CC(=O)NCc1ccco1)C[C@@H]2C(=O)N1CCN(C(=O)C2CC2)CC1 (stereo partly specified),34,.,.,.,.,0.79µM*
COc1cccc(C(=O)Nc2nc(-c3nnn(-c4cccc(Cl)c4C)c3C)ns2)c1,-7,.,.,.,.,.
Cc1ccc2nc(-c3cccc(Br)c3)c(Cc3cccc(Cl)c3)n2c1,83,.,.,.,.,.
Oc1c(Br)cc2oc3c(c2c1CNCc1ccccc1)CCCC3,11,.,0.29µM*,-11,-6,-24%
Cc1ccccc1C(=O)Nc1ccnn1C1CCN(Cc2ccc(CO)o2)CC1,26,-12%,4%,-13,10,16%
O=C(c1cc(C(=O)N2CCOCC2)c2nc3ccccc3n2c1)c1cc(Cl)cc(Cl)c1O,-14,?,7%,2,0,?
COc1ccc2oc(=O)c(C(=O)NCCc3c(C)[nH]c4c(C)cccc34)cc2c1,-3,.,.,.,.,.
O=C(O)CCc1ccc(-c2ccccc2)n1NC(=O)c1ccco1,65,-8%,-1%,-9,7,4%
O=C1C2=C(Nc3ccccc3SC2c2c(F)cccc2Cl)c2ccccc21 (stereo unspecified),19,.,.,.,.,.
COc1cc(/C=N/N(C)C)ccc1OC(=O)c1cccs1,-22,456%,41%,71*,29*,0%
COc1ccccc1Oc1ncnc2c1oc1ccccc12,?,1%,51%,23,21*,-27%
CS(=O)(=O)c1nc(S(=O)(=O)c2ccc(Cl)cc2)c(NCCCn2ccnc2)s1,-40,-14%,5.9µM*,-3,2,15%
C/C(=N\Nc1ccc(S(=O)(=O)Nc2ccccc2)cc1[N+](=O)[O-])c1ccc(N2CCOCC2)cc1,-32,?,?,-7,-2,-3%
Cc1cc(C)c(NC(=O)CN(C)CC(=O)Nc2cccc(S(=O)(=O)N(C)c3ccccc3)c2)c(C)c1,?,.,.,.,.,10µM*
COc1ccc(-n2cc(CN3CCC(OC)CC3)c(-c3cccc(F)c3)n2)cc1,7,10µM*,25%,9,8,3%
SMILES,HCMV inh,Pf growth 48h,Pf growth 96h,Shiga inhibitor,CHX counter,HCV inhibitor
Fc1ccc(Br)cc1/C=N/N1CCN(c2ccccc2)CC1,25,29%,-12%,.,10,-7%
O=C(c1ccco1)N(c1ccccn1)c1ccccn1,3,-1%,.,7,-2,3%
COC(=O)c1[nH]c2ccccc2c1NC(=O)CN1CCN(Cc2ccc3c(c2)OCO3)CC1,?,?,.,-4,7,?
CCOC(=O)c1cnc(-n2nc(C)cc2C)nc1NCc1ccccc1,-73*,1.7µM*,15%,11,1,?
COc1ccc(/C=N/Nc2ncnc3c2[nH]c2ccc(C)cc23)c(OC)c1OC,-80*,?,?,15,-1,?
CCC(C(=O)OCC(=O)Nc1ccc(F)cc1)c1ccccc1 (stereo unspecified),-31,-20%,-25%,.,.,0%
COc1ccc(S(=O)(=O)N2CCOCC2)cc1NC(=O)CSc1ccccc1,-23,-6%,9%,-9,-3,.
CN(c1ccc(C(=O)N2CCN(c3ccccc3F)CC2)cc1)S(=O)(=O)c1ccccc1,-24,34%,-3%,-8,7,?
Cc1cc(Oc2ccc(=O)[nH]n2)nc(Cl)n1,?,232%,358%,47*,35*,16%
COc1ccccc1C(=O)NCCC(=O)N(C)Cc1ccc(C)o1,-10,?,-26%,8,-1,2%
COc1ccc2[nH]c(=O)c(CN(Cc3cccs3)Cc3nnnn3C(C)(C)C)cc2c1,-67*,?,99%,-4,9,-15%
COc1cc2cnc(-c3ccccc3)c(-c3ccc(C#N)cc3)c2cc1OC,-12,2.3µM*,?,.,.,?
CCOC(=O)c1c(C)[nH]c(C)c1C(=O)COC(=O)c1ccccc1O,-2,?,?,-17,-1,-7%
CC(C)(C)NCC(O)COc1c(F)cc(Br)cc1F (stereo unspecified),-12,12µM*,.,-11,-1,-3%
COc1cc(NC(=O)c2cc(OC)c(OC)c(OC)c2)ccc1NC(=O)c1cccs1,30,-19%,?,-42,1,?
CC(C)(C)n1nnnc1C(c1cccs1)N(Cc1cccnc1)Cc1ccccc1Cl (stereo unspecified),-20,2.9µM*,110%,6,4,10µM*
CC(C)Cc1ccc(C(C)C(=O)Nc2ccc(O)cc2)cc1 (stereo unspecified),-66*,?,-5%,-8,10,-10%
COc1ccc(NC(=S)NC(=O)C2CCC2)cc1,46,36%,9%,43*,40*,5%
CC1CCCCN1C(=S)NCCc1ccccc1 (stereo unspecified),75,.,43%,91*,38*,13%
COc1ccccc1CNC(=O)c1cc2cccc3c2n1CC(C)S3 (stereo unspecified),0,.,.,.,.,.
Cc1nc(-c2ccc3c(c2)OCCO3)cs1,-5,i,i,169*,44*,5%
CC(c1ccccc1)N1C(=O)/C(=C/c2ccncc2)SC1=S (stereo unspecified),-2,?,?,-6,1,?
O=C(Nc1ccc(-c2nc3ncccc3o2)cc1)c1ccc([N+](=O)[O-])o1,-76*,9.3µM*,-2%,44,-3,3.5µM*
COCCOC(=O)C1=C(N)Oc2c(oc(CO)cc2=O)C1c1c(F)cccc1Cl (stereo unspecified),13,.,4.7µM*,-8,-7,0%
Cc1nc(CC(=O)Nc2ccc(C)c(C)c2)cs1,5,.,.,.,.,.
O=C(NN=C1CCCC1)c1[nH]c2ccc(Br)cc2c1-c1ccccc1,-91*,0%,?,-2,-2,-11%
